Data from PubChem BioAssay (EPA / NIEHS).
Values joined by “and” are separate entries in the source; they are usually repeats but may differ in a detail not shown here. Identical values can stand only once. Results filed as inconclusive are left out. The source holds several records for some structures; these can differ, active in one and inactive in another. Active and inactive are the calls of the source. How the source made its calls, unless noted: active means hit-call score of the fitted dose curve at least 0.9, where 1 is the maximum; inactive means score below 0.9.

What was measured:
[1] = BSK_BT_PBMCCytotoxicity: PBMC Cytotoxicity Assessment in the BioMAP Diversity Plus: BT Assay (AID 2284225); settings: primary human B cells with PBMC;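 further: PBMC viability measured by Alamar Blue dye reduction fluorescence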
Method in brief: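 Primary human co-culture of B cells and PBMC, pre-dosed 1 h then activated with SEB and TSST-1. Cytotoxicity is taken from Alamar Blue dye reduction, added for 6 h at the end of a 90 h incubation.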

[2] = read-out: Secreted IgG (sIgG), gene 3500; assay: BSK_BT_sIgG: BioMAP Diversity Plus: BT Assay for Secreted IgG (sIgG) Biomarker Activity (AID 2284226); settings: primary human B cells with PBMC
Method in brief: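 Human B cell/PBMC co-culture; compound exposure 24 h; sIgG by ELISA; gain-of-signal fit vs DMSO baseline.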

[3] = BSK_BT_Bcell_Proliferation: Viability Assessment in the BioMAP Diversity Plus: BT Assay for B cell Proliferation (AID 2284227); settings: primary human B cells with PBMC
Method in brief: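 Human B cells co-cultured with PBMC were dosed with test chemicals and relative cell number was quantified by SRB staining at 72 h. Cells were fixed in 10% TCA, stained with 0.1% SRB and read at 560 nm. Activity was fitted in the positive direction against DMSO.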

[4] = read-out: Interleukin 6 (IL6), IL6 (gene 3569); assay: BSK_BT_xIL6: BioMAP Diversity Plus: BT Assay for Interleukin 6 (IL6) Biomarker Activity (AID 2284228); settings: primary human B cells with PBMC
Method in brief: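 IL-6 secretion measured (Luminex xMAP) in human primary B cell + PBMC co-culture at 24 h of chemical exposure; DMSO served as negative control and activity baseline, with curves fitted for increase.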

[5] = read-out: Tumor necrosis factor (Homo sapiens) (UniProt P01375); assay: BSK_BT_xTNFa: BioMAP Diversity Plus: BT Assay for Tumor necrosis factor alpha (TNF-alpha) Biomarker Activity (AID 2284230); settings: primary human B cells with PBMC
Method in brief: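 B cells with PBMC in co-culture, dosed and sampled at 24 h; secreted TNF-alpha measured by Luminex xMAP bead assay. Activity fitted in the gain direction against DMSO as negative control and baseline.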

[6] = CCTE_Mundy_HCI_Cortical_NOG_NeuriteCount: CCTE's Neurite Outgrowth Assay in rat cortical cells for Neurite Count, Mundy Lab (AID 2284212);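 further: cells fixed about two days after chemical exposure began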
Method in brief: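 Rat cortical primary cells; compound added 2 h post-plating, 1/10 dilution of working solution. Anti-betaIII-tubulin/AF488 ICC; ArrayScan neurite count vs DMSO.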

[7] = CCTE_Mundy_HCI_Cortical_NOG_NeuriteLength: CCTE's Neurite Outgrowth Assay in rat cortical cells for Neurite Length, Mundy Lab (AID 2284213)
Method in brief: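 First, rat primary cortical cells were plated and, 2 h later, given test chemical as a 1/10 dilution. Finally, βIII-tubulin immunostaining enabled automated imaging of neurite length.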

[8] = CCTE_Mundy_HCI_Cortical_Synap_Neur_Matur_NeuriteLength: CCTE's Synaptogenesis and Neurite Maturation Assay in rat cortical cells for Neurite Length, Mundy Lab (AID 2284214)
Method in brief: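 Read-out: high-content imaging of MAP2-labelled neurites, with synaptophysin and Hoechst co-stain, in rat cortical cultures fixed at DIV 12. Activity fitted in positive direction relative to DMSO baseline.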

[9] = CCTE_Mundy_HCI_Cortical_Synap_Neur_Matur_NeuriteSpotCountPerNeuron: CCTE's Synaptogenesis and Neurite Maturation Assay in rat cortical cells for Neurite Spot Count per Neuron Count, Mundy Lab (AID 2284215)
Method in brief: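 Developing rat cortical neurons, with glia suppressed by AraC, are exposed to chemicals from DIV 7 to DIV 12. Automated fluorescence imaging of MAP2-labelled neurites and synaptophysin puncta yields a count per neuron, normalised against DMSO wells.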

[10] = TAMU_PeakParms_SingleDonor1434_Chronotropy: Texas A&M University (TAMU) 1.5-hr Human Induced Pluripotent Stem Cell (iPSC)-derived Cardiomyocytes Calcium (Ca+2) Flux Assay for Cardiotoxicity: Chronotropy (changes in peak frequency) (AID 2284217); settings: actives raise or lower the signal
Method in brief: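 iPSC-derived cardiomyocytes (single donor 1434) dosed at 0.2, 1, 10 and 100 uM in 0.5% DMSO for 1.5 h at 37C; Ca2+ dye fluorescence gave average beat frequency. Zero-beat points removed; bidirectional fit versus DMSO, POD as EC05.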

[11] = CCTE_Mundy_HCI_Cortical_Synap_Neur_Matur_SynapseCount: CCTE's Synaptogenesis and Neurite Maturation Assay in rat cortical cells for Synapse Count, Mundy Lab (AID 2284218)
Method in brief: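 Read-out: synapse number per neuron, automated high-content imaging of fixed cells immunostained for MAP2 and synaptophysin plus Hoechst nuclei. Rat primary cortical cultures, AraC at DIV 5, chemical dosing DIV 7–12. Positive-direction fit relative to DMSO.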

[12] = CCTE_Mundy_HCI_Cortical_Synap_Neur_Matur_NeuriteCount: CCTE's Synaptogenesis and Neurite Maturation Assay in rat cortical cells for Neurite Count, Mundy Lab (AID 2284222);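 further: exposure from day 7 to day 12 in vitro with readout at day 12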
Method in brief: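 Rat primary cortical cells; AraC added at DIV 5, chemicals dosed with media change at DIV 7 through DIV 12. MAP2/synaptophysin/Hoechst immunostaining, high-content imaging of neurite number; fitted relative to DMSO.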

[13] = CCTE_Mundy_HCI_Cortical_Synap_Neur_Matur_CellBodySpotCount: CCTE's Synaptogenesis and Neurite Maturation Assay in rat cortical cells for Cell Body Spot Count, Mundy Lab (AID 2284223)
Method in brief: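 Chemicals were applied to AraC-treated rat primary cortical cells at DIV 7 and measured at DIV 12. Fixed cells were labelled for MAP2, synaptophysin and nuclei, and high-content imaging gave cell body synaptophysin spot counts per neuron relative to DMSO.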

[14] = TAMU_HCS_1.5hr_SingleDonor1434_Cytotoxicity: Cytotoxicity Assessment using High-content Screening (HCS) Fluorescent Imaging for the Texas A&M University (TAMU) 1.5-hr Human Induced Pluripotent Stem Cell (iPSC)-derived Cardiotoxicity Assay (AID 2284234; active means hit-call score of the fitted dose curve at least 0.9, where 1 is the maximum)
Method in brief: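 Nuclear counts from Hoechst 33342 imaging define cytotoxicity here, with EC10 (10% cell-count loss relative to DMSO) as point of departure. iPSC cardiomyocytes received 0.2-100 uM test chemical in 0.5% DMSO for 1.5 h at 37 C.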

[15] = TAMU_PeakParms_SingleDonor1434_QT: Texas A&M University (TAMU) 1.5-hr Human Induced Pluripotent Stem Cell (iPSC)-derived Cardiomyocytes Calcium (Ca+2) Flux Assay for Cardiotoxicity: QT (decay-rise ratio) (AID 2284235; active means hit-call score of the fitted dose curve at least 0.9, where 1 is the maximum)
Method in brief: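 Decay/rise ratio of calcium-flux fluorescence scored after 90 min exposure (37C) of donor 1434 iPSC cardiomyocytes to 0.2–100 uM (0.5% DMSO). Beat-cessation and severe-notch points removed; POD is EC05, a 5% rise over DMSO.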

[16] = CCTE_Mundy_HCI_hN2_NOG_NeuriteCount: CCTE's Neurite Outgrowth Assay in human hN2 cells for Neurite Count, Mundy Lab (AID 2284219; active means hit-call score of the fitted dose curve at least 0.9, where 1 is the maximum)
Method in brief: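 In this morphology assay, hNP1-derived neurons received test chemical 2 h post-plating and were fixed two days later in warm paraformaldehyde/sucrose containing Hoechst 33342. Neurites, labelled by rabbit anti-βIII-tubulin (1:800) and Alexa Fluor-488 (1:500), were counted automatically.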

[17] = CCTE_Mundy_HCI_hN2_NOG_NeuriteLength: CCTE's Neurite Outgrowth Assay in human hN2 cells for Neurite Length, Mundy Lab (AID 2284220; active means hit-call score of the fitted dose curve at least 0.9, where 1 is the maximum)
Method in brief: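 Using βIII-tubulin immunofluorescence and Hoechst nuclear counterstain, this component quantifies neurite length in hNP1-derived neurons.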

[18] = CCTE_Mundy_HCI_hNP1_Pro_ResponderAvgInten: CCTE's Proliferation Assay in human neuroprogenitor cells, Mundy Lab (AID 2284224; active means hit-call score of the fitted dose curve at least 0.9, where 1 is the maximum;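 further: human neural progenitor cells hNP1 derived from WA09 embryonic stem cells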)
Method in brief: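 Human neuroprogenitors (hNP1, WA09 lineage) receive test chemical after 40 to 44 hours of attachment. A four-hour BrdU pulse begins twenty hours later, followed by fixation and high content imaging; signal is referenced to DMSO controls.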

[19] = UKN2_HCS_IMR90_cell_viability: Viability Assessment in the University of Konstanz (UKN) Leist Lab Neural Crest Cell Migration Assay in human induced IMR90 Pluripotent Stem Cells (UKN2) (AID 2284233);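 further: viability of neural crest cells differentiated from IMR90 iPSC measured by calcein-AM fluorescence imaging; cells exposed to compound for 24 h after a 24 h migration phase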
Method in brief: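 cMINC format, iPSC-derived neural crest (IMR90); 24 h migration (EGF/FGF, N2-S), then 24 h toxicant. Calcein-AM/H-33342 stain 30 min; fluorescence intensity by HCS; DMSO-normalised, bidirectional fitting.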

Measured: AC50

Tumor necrosis factor (Homo sapiens), sequence (P01375 whole entry, looked up): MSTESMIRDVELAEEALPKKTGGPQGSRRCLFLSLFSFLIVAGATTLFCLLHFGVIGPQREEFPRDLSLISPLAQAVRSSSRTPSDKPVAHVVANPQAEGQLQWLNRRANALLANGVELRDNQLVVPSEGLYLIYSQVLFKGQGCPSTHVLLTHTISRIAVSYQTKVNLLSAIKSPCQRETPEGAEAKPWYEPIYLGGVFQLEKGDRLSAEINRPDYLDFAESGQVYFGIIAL

O=c1ssc(Cl)c1Cl
active: [1] 6.76 µM | [2] 3.62 µM | [3] 6.31 µM | [4] 6.42 µM | [5] 8.17 µM

COC(=O)C(F)(F)C(F)(F)OC(F)(C(F)(F)F)C(F)(F)OC(F)=C(F)F (configuration not stated)
inactive: [1] | [2] | [3] | [4] | [5]

CCCCC(CC)COP(=O)(Oc1ccccc1)Oc1ccccc1 (configuration not stated)
inactive: [6] | [7] | [8] | [9] | [10] | [11] | [12] | [13] | [15]
active: [1] 36.7 µM | [2] 16.1 µM | [3] 31.3 µM | [4] 20 µM | [5] 20 µM | [14] 50 µM

O=C(O)C(F)(F)OC(F)(F)C(F)(F)OC(F)(F)F
inactive: [1] | [2] | [3] | [4] | [5]
active: [3] 12.6 µM

CCOP(=S)(NC(C)C)Oc1ccccc1C(=O)OC(C)C (configuration not stated)
inactive: [1] | [3] | [5]
active: [2] 14.2 µM | [4] 14.3 µM

CC(O)C(F)(F)C(F)(F)F (configuration not stated)
inactive: [1] | [2] | [3] | [4] | [5]

O=P1(N(CCCl)CCCl)NCCCO1 (configuration not stated)
inactive: [6] | [7] | [8] | [9] | [11] | [16] | [17] | [12] | [13]

O=C(O)C(F)(OC(F)(F)C(F)(F)C(F)(F)F)C(F)(F)F (configuration not stated)
inactive: [6] | [7] | [8] | [9] | [11] | [12] | [13] | [18] | [1] | [2] | [3] | [4] | [5] | [19]
active: [1] 0.22 µM | [3] 220 nM and 291 nM | [5] 6.18 µM
